# Laboratory results from PubChem BioAssay (NCATS).
# Records with an inconclusive call do not appear. Entries that show only a call come without a potency. Active and inactive are the calls of the source. Unless noted, calls follow the shape of the dose curve; as a rule, active = well fitted curve in the direction sought with a large enough effect; inconclusive = small, poorly fitted or top-dose-only effect, or another doubt; inactive = no such curve, though single readings can be large; an effect the other way counts as inactive or inconclusive.
# Columns and labels:
# [1] = qHTS for Activators of Parkin Expression: LOPAC Validation Assay (FLuc Reporter) (AID 720573)
# Method in brief: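 FLuc signal from Parkin-promoter coincidence reporter neuronal cells, normalized to DMSO and positive control (100%). Cells (1,500/well) pre-incubated 24 h, then exposed to LOPAC compounds in 7-point dose response for 24 h at 37 C, 5% CO2.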
# [2] = target: T1, Hexokinase-4 (Homo sapiens) + Glucokinase regulatory protein (Homo sapiens) (UniProt P35557+Q14397); assay: qHTS assay for inhibitors of recombinant human GCK-GKRP interaction: Diaphorase-coupled assay (AID 743205)
# T1 sequence (P35557 whole entry, looked up): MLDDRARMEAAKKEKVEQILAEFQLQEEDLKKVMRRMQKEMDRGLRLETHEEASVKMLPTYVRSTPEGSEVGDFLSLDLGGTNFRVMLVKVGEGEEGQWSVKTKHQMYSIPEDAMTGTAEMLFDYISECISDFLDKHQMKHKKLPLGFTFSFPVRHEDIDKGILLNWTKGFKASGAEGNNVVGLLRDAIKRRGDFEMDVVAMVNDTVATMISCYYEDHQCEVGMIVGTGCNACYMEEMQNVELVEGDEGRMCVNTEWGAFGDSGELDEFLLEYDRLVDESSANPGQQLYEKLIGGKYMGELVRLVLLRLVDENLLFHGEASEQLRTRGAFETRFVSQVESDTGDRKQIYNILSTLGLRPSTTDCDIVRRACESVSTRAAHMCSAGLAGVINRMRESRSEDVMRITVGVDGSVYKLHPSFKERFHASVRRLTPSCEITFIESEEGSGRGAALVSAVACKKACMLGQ
# T1 sequence (Q14397 whole entry, looked up): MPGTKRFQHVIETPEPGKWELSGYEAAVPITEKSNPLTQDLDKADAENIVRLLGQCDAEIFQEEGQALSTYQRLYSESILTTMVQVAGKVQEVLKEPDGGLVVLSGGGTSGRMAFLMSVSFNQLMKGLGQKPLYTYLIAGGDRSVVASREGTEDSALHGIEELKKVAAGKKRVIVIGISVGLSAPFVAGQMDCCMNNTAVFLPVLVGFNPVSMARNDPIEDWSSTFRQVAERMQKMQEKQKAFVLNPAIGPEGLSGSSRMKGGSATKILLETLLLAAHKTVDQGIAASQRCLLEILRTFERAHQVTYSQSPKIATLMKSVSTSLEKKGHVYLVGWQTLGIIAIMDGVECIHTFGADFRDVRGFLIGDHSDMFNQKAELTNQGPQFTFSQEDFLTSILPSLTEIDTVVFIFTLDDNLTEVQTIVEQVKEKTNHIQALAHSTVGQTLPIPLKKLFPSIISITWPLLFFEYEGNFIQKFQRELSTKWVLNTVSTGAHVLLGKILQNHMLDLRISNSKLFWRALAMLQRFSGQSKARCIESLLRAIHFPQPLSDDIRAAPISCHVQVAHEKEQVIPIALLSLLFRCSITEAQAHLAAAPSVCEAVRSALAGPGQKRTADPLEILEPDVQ
# Method in brief: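 A kinetic fluorescence read (Ex 525/Em 590 nm, every minute for 30 minutes) tracked resorufin from a G6PDH-diaphorase coupled GCK reaction. It contained 10 nM GST-GCK, 10 nM FLAG-GKRP, 5 mM glucose, 0.4 mM ATP in Hepes pH 7.6. Normalized to with/without-enzyme DMSO controls.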
# [3] = target: T1, Hexokinase-4 (Homo sapiens) + Glucokinase regulatory protein (Homo sapiens); assay: qHTS assay for inhibitors of recombinant human GCK-GKRP interaction: ADP-Glo assay (AID 743206)
# Method in brief: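 Pin-transferred compounds meet a 15 nM GST-GCK/15 nM FLAG-GKRP/2 uM S6P mix (dispense concentrations). ATP is then added to 0.4 mM final with 5 mM glucose, and the reaction runs 60 min at room temperature. ADP is quantified luminescently.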
# [4] = target: T1, Hexokinase-4 (Homo sapiens) + Glucokinase regulatory protein (Homo sapiens); assay: qHTS assay for inhibitors of recombinant human GCK-GKRP interaction: HTRF assay (AID 743207)
# Method in brief: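 After 60 min equilibration at room temperature with anti-FLAG XL665 and anti-GST antibodies, FRET ratio (665/615 nm, excitation 320 nm) was read. Proteins: GST-GCK and FLAG-GKRP, each 5 nM, plus 2 uM S6P, pH 7.1 buffer; GCK-free wells define minimum signal.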
# [5] = qHTS Assay for Identifying Gametocytocidal Compounds (AID 743244);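 also: actives lower the fluorescent signal which means gametocytes are killed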; conditions: P. falciparum 3D7 stage III-V gametocytes, alamarBlue, 72 h; max response: stronger effect = lower value
# Method in brief: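 3D7 gametocytes, stages III–V, 20,000/well; cpd 72 h, 37 °C/5% CO2; + alamarBlue 24 h; fluor. Ex 525/Em 598.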
# [6] = Natriuretic polypeptide receptor (hNpr1) antagonism - Pilot counterscreen GloSensor control cell line (AID 1347045; calls by dose curve)
# Method in brief: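 Control counterscreen: luciferase cGMP-biosensor HEK293 cells (no Npr1) received compound for 30 min at room temperature after GloSensor substrate loading. Luminescence was measured before and 20 min after soluble guanylyl cyclase activation by 50 uM nitroprusside.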
# [7] = target: Atrial natriuretic peptide receptor 1 (Homo sapiens) (UniProt P16066); assay: Natriuretic polypeptide receptor (hNpr1) antagonism - Pilot screen (AID 1347049; calls by dose curve;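 also: HEK293 cells with hNpr1 and GloSensor cGMP luciferase stimulated by 0.1 nM hNppA; agonist-evoked cGMP luminescence read 20 min after hNppA addition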)
# Method in brief: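 Receptor antagonism read as cGMP-dependent luminescence in hNpr1/pGS-40F HEK293 cells: pre-read after 30 min compound exposure, post-read 20 min after hNppA agonist at 0.1 nM final, all at room temperature, protected from light; A-71915 titration as control.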
# [8] = target: Atrial natriuretic peptide receptor 2 (Homo sapiens) (UniProt P20594); assay: Natriuretic polypeptide receptor (hNpr2) antagonism - Pilot subtype selectivity assay (AID 1347050; calls by dose curve)
# Chain of Atrial natriuretic peptide receptor 2 (Homo sapiens) (P20594 whole entry, looked up): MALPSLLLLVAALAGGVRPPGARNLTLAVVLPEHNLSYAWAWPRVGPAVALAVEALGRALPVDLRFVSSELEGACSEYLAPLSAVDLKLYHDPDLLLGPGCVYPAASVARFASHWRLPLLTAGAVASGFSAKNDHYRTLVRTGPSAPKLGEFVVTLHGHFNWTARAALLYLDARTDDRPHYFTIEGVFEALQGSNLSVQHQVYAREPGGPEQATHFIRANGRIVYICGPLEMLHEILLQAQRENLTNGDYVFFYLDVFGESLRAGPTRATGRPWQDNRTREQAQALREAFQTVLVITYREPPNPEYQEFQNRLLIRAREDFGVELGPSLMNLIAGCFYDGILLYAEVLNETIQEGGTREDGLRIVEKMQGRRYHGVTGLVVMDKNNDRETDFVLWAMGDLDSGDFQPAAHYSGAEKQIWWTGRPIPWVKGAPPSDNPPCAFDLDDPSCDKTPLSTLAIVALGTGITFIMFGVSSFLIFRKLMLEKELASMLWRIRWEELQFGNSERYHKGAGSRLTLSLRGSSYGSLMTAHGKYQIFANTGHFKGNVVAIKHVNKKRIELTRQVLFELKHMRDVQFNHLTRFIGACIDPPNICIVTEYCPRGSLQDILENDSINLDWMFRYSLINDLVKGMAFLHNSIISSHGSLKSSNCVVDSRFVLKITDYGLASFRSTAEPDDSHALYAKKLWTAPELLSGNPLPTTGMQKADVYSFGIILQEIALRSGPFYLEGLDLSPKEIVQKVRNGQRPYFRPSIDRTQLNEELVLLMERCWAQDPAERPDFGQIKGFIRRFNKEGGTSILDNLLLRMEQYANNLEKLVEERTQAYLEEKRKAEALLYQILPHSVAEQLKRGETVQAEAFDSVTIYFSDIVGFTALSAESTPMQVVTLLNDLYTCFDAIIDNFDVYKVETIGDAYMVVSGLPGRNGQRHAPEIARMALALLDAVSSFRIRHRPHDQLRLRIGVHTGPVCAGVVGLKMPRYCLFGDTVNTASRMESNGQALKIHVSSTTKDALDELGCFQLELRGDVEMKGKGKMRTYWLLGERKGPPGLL
# Method in brief: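 Antagonist mode: compounds (LOPAC1280, seven 1:5 dilutions) added 30 min before 1 nM hNppC stimulation of hNpr2-HEK293 cGMP-sensor cells; luminescence read before and 20 min after agonist at ambient temperature.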
# [9] = NS1 protein of Zika virus - qHTS assay to identify small molecule inhibitors in human HEK 293 cells (AID 1347053); also: nearly all actives have a fitted effect of over 55% in size
# Method in brief: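 Readout was TR-FRET using paired anti-NS1 antibodies after 24 h infection of HEK 293 cells with ZIKV MR766 (MOI = 0.5). Compound preceded virus by 1 h; reduced signal reflects lower NS1 expression.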
# [10] = target: T2, Tyrosine-protein phosphatase non-receptor type substrate 1 (Homo sapiens) + Leukocyte surface antigen CD47 (Homo sapiens) (UniProt P78324+Q08722); assay: CD47-SIRPalpha protein protein interaction - LANCE assay qHTS validation (AID 1347057; active = well fitted curve in the direction sought with a large enough effect in the signal ratio, with a control signal flat, not every such curve was filed as active; the % refers to the signal ratio)
# T2 sequence (P78324 whole entry, looked up, the tested form may be a part): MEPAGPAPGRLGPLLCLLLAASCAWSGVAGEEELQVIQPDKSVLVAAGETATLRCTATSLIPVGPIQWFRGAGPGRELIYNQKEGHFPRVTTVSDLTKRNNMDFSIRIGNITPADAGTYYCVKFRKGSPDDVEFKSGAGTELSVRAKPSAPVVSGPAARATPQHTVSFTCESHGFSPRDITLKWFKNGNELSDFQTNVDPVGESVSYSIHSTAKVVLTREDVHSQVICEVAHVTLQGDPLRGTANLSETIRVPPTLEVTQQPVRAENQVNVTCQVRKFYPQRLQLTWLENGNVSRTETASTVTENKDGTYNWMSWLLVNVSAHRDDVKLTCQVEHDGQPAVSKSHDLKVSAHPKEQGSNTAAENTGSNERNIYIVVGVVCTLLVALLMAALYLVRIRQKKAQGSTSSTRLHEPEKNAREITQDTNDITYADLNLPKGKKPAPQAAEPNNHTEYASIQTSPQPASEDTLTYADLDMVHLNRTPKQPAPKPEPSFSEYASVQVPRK
# T2 sequence (Q08722 whole entry, looked up, the tested form may be a part): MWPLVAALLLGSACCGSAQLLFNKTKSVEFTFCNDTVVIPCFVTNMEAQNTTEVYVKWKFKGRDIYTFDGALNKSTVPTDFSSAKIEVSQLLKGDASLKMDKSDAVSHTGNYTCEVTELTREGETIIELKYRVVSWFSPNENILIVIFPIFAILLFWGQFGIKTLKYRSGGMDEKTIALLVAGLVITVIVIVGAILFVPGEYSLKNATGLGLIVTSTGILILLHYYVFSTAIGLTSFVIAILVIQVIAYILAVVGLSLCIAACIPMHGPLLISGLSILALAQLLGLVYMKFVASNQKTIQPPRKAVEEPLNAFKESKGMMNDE
# Method in brief: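 Inhibition of soluble CD47/SIRPalpha ectodomain association by titrated compounds, measured as 665/615 nm time-resolved FRET ratio after sequential 30 min room-temperature incubations.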
# [11] = target: T2, Tyrosine-protein phosphatase non-receptor type substrate 1 (Homo sapiens) + Leukocyte surface antigen CD47 (Homo sapiens); assay: CD47-SIRPalpha protein protein interaction - HTRF assay qHTS validation (AID 1347058; active = well fitted curve in the direction sought with a large enough effect in the signal ratio, not every such curve was filed as active; the % refers to the signal ratio)
# Method in brief: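 Soluble extracellular domains (6His-CD47, Avi-tag-biotinylated SIRPalpha) in PBS pH 7.4 with 0.05% IGEPAL CA-630. Compounds were preincubated 30 min at RT with CD47 and anti-His-Eu, then SIRPalpha and SAV-XL665 were added. TR-FRET 665/615 ratio.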
# [12] = target: T2, Tyrosine-protein phosphatase non-receptor type substrate 1 (Homo sapiens) + Leukocyte surface antigen CD47 (Homo sapiens); assay: CD47-SIRPalpha protein protein interaction - Alpha assay qHTS validation (AID 1347059);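 also: bead proximity luminescence from CD47 binding SIRPalpha after compound preincubation with SIRPalpha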
# Method in brief: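 AlphaScreen signal between CD47-His (12.5 nM) and biotin-SIRPalpha (25 nM) soluble extracellular domains, bead-captured via Ni-NTA and streptavidin. Compounds, in 7-point titrations, met SIRPalpha 30 min before CD47; PBS pH 7.4 with 0.05% IGEPAL.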
# [13] = target: Parathyroid hormone/parathyroid hormone-related peptide receptor (Homo sapiens) (UniProt Q03431); assay: qHTS for PTHR1 Agonists: Optimization Screen against the NCGC LOPAC library (AID 1347079);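 also: GloSensor cAMP luminescence in HEK-293 GP2 cells expressing human PTHR1 with IBMX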
# Method in brief: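 HEK-293 GP2 cells, PTHR1 + GloSensor cAMP; 3000 cells/well, o/n. Luciferin + IBMX 0.5mM each (stock), 1 hr 37C. Cpd titration, 1 hr 37C. Lum after 15 min RT. Ctrl M-PTH(1-15) top 10uM.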
# [14] = system: Zika virus NS2B-NS3 protease (unlinked); assay: Optimization of GU AMC qHTS for Zika virus inhibitors: Unlinked NS2B-NS3 protease assay (AID 1347151); also: nearly all actives have a fitted effect of over 80% in size
# Method in brief: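 Fluorescence gain (340/450 nm) over 15 min at room temperature, ~20% conversion, gave percent inhibition fitted to a 4-parameter Hill equation; enzyme was unlinked NS2B-NS3 (25 nM final), pH 8.0 Tris buffer.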
# [15] = system: Zika virus NS2B-NS3 protease; assay: Primary screen GU AMC qHTS for Zika virus inhibitors (AID 1347154); also: nearly all actives have a fitted effect of over 70% in size
# Method in brief: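 Fluorogenic AMC-substrate cleavage by noncovalent NS2B-NS3 protease complex (25 nM, pH 8.0 Tris buffer with Tween 20) followed for 15 minutes at room temperature (~20% conversion). Percent inhibition from ex340/em450 signal change, fitted by 4-parameter Hill equation.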
# [16] = target: Lysine-specific demethylase 5B (Homo sapiens) (UniProt Q9UGL1); assay: Optimization screen for KDM5B Histone Demethylases FDH coupled qHTS against the LOPAC library (AID 1347166)
# Chain of Lysine-specific demethylase 5B (Homo sapiens) (Q9UGL1 whole entry, looked up): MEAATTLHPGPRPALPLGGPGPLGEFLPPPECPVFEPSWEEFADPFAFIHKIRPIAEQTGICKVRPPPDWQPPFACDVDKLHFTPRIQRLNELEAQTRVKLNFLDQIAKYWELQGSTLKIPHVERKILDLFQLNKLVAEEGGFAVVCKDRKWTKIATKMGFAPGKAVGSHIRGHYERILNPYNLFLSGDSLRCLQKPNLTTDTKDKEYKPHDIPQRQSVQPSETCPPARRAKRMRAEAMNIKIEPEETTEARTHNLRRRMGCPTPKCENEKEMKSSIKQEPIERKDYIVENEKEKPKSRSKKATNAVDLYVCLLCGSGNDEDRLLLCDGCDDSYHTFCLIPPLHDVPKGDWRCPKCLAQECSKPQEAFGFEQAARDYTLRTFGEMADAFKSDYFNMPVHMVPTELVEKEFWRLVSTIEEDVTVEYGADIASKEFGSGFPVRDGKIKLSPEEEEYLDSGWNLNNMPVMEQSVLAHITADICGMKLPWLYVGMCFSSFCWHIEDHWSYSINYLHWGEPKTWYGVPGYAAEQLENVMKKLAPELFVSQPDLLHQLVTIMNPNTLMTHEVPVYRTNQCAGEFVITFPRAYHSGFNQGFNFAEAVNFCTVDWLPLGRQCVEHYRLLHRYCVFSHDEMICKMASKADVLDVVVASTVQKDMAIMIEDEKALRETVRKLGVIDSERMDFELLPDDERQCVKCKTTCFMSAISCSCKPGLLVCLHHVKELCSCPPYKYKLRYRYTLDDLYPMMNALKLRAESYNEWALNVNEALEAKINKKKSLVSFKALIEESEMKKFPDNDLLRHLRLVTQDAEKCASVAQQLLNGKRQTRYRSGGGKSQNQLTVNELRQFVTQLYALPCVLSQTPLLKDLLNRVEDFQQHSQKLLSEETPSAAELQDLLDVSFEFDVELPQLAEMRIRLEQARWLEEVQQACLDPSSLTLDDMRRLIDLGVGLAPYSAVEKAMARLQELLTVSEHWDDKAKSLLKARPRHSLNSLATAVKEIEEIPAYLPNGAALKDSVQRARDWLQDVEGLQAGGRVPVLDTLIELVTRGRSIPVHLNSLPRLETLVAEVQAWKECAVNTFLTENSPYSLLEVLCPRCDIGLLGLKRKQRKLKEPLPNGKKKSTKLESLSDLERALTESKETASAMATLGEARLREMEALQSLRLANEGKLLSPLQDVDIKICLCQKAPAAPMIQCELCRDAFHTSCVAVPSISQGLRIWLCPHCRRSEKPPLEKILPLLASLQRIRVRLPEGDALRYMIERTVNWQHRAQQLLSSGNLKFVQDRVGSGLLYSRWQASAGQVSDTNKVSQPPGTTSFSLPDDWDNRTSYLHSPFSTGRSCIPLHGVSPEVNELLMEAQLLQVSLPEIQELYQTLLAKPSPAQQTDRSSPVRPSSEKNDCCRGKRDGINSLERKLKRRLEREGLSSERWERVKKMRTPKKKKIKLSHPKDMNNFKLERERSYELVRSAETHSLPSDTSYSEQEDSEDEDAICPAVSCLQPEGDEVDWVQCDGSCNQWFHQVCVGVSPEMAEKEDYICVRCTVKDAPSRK
# Method in brief: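 KDM5BDeltaAP (200nM final) in 50mM HEPES pH 7.5, 0.01% Tween-20 was preincubated with compound for 10 min at room temperature. A substrate mix of 12.5uM H3K4Me3, 25uM a-ketoglutarate, ascorbate, Fe2+, NAD+ and formaldehyde dehydrogenase was then added. NADH fluorescence (340/450 nm) was read initially and after 30 min.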
# [17] = qHTS to identify inhibitors of the type 1 interferon - major histocompatibility complex class I in skeletal muscle: primary screen against the NCATS LOPAC collection (AID 1347405);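 also: lytic HiBiT luminescence reporting HLA-B protein level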
# Method in brief: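 After 24 h at 37 C with compounds (7-point, 1:4.3 dilutions, 46 uM top final) plus 4 ng/ml IFN-beta, luminescence from lytic HiBiT detection was measured. HLA-B*08:01 in C25cl48 myoblasts carried an endogenous C-terminal HiBiT tag; medium lacked dexamethasone.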
# [18] = qHTS for inhibitors of adenylyl cyclases using a fission yeast platform: a pilot screen against the NCATS LOPAC library (AID 1347410)
# Method in brief: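 GFP from fbp1-GFP reporter, read by Acumen laser cytometry, indicates AC inhibition in fission yeast expressing AC9, GNAS and PDE4D2. Cells grown 18 h in the dark at 30C with compounds, final up to 57 uM.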
# [19] = target: Single-stranded DNA cytosine deaminase (Homo sapiens) (UniProt Q9GZX7); assay: Validation qHTS assay for inhibitors of Activation Induced Cytidine Deaminase (AID): AID signal (AID 1347429)
# Chain of Single-stranded DNA cytosine deaminase (Homo sapiens) (Q9GZX7 whole entry, looked up): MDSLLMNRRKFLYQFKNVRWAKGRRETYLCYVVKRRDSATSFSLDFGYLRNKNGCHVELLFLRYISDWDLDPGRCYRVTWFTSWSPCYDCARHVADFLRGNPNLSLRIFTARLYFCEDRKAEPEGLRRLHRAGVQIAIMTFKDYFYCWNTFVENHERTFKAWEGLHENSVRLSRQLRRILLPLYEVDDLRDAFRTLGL
# Method in brief: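 Compounds (final up to 114 uM) preincubated with AID plus UDG; 250 nM DJC20/DJC23 substrate mix (4x stock) added, 4 hr at room temperature, then NaOH, 30 min. Read 1 fluorescence at 540 nm excitation, 590 nm emission.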
# [20] = Primary qHTS for inhibitors of La Crosse Virus (LACV) - induced cell death in SH-SY5Y cells (AID 1508616);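 also: top concentration of the series differs between compounds; higher means more rescue of cells from virus-induced death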
# Method in brief: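 Rescue of virus-induced death was read as ATPLite luminescence after 6 days at 37C, scaled between DMSO wells with LACV and without virus. Cells were SH-SY5Y, 6000/well, infected at 0.01 MOI after compound addition.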
# [21] = target: Calcium and integrin-binding protein 1 (Homo sapiens) (UniProt Q99828); assay: Validation qHTS for Identification of Calcium Integrin Binding protein 1 (CIB1) Competitor (AID 1508618)
# Method in brief: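 Fluorescence polarization with 1 uM CIB1-GST and 100 nM FITC-alphaIIb peptide in HEPES pH 7.4, NaCl, 5 mM CaCl2, Tween20. Compounds at up to 114 uM final, preincubated with protein 15 min; read after 15 min more at RT.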
# [22] = Primary qHTS for small molecule stabilizers of the endoplasmic reticulum resident proteome: Secreted ER Calcium Modulated Protein (SERCaMP) assay (AID 1508630)
# Method in brief: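 The SH-SY5Y reporter protocol was run at 3 concentrations up to 38.3 uM (primary) or 11 concentrations (follow-up): 16 h compound, 100 nM thapsigargin for 4 h, then extracellular luciferase luminescence.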
# Papain (Carica papaya) = Papain (Carica papaya) (UniProt P00784); assay: Primary qHTS assay for inhibitors of the protease papain (AID 1645873);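 also: papain turnover of Z-FR-AMC read as the AMC fluorescence gain over 10 min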
# [23] = target: Catechol O-methyltransferase (Homo sapiens) (UniProt P21964); assay: Confirmatory Screen for Target Class Profiling of Small Molecule Inhibitors of Methyltransferases (AID 1745852; calls by dose curve); conditions: MTase-Glo luminescence, SAH detection, recombinant enzyme; measured here: COMT max response; stronger effect = lower value
# [24] = target: Guanidinoacetate N-methyltransferase (Homo sapiens) (UniProt Q14353); assay: as above; conditions: activity change, negative = inhibition: at 57.3 µM (top of the series) unless noted
# [25] = target: Nicotinamide N-methyltransferase (Homo sapiens) (UniProt P40261); assay: as above; conditions: MTase-Glo luminescence, SAH detection, recombinant enzyme; measured here: NNMT max response; stronger effect = lower value
# [26] = target: Phenylethanolamine N-methyltransferase (Homo sapiens) (UniProt P11086); assay: as above; conditions: MTase-Glo luminescence, SAH detection, recombinant enzyme; measured here: PNMT max response; stronger effect = lower value
# [27] = target: Metallo-beta-lactamase type 2 (Klebsiella pneumoniae) (UniProt C7C422); assay: qHTS to identify inhibitors of the New Delhi Metallo-beta-lactamase (NDM): assay validation screen against the NCATS LOPAC Collection (AID 1794843);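 also: nitrocefin turnover by NDM-1 measured as 485 nm absorbance at plateau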
# Method in brief: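 NDM-1 at 2 nM final in 50 mM HEPES pH 7.0, 1 uM ZnSO4, 0.01% Tween20, preincubated with LOPAC compounds pinned in DMSO; 50 uM nitrocefin (stock) added. Hydrolysis read as absorbance at 485 nm in the plateau phase.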
# [28] = target: Glutathione peroxidase 1 (Homo sapiens) (UniProt P07203); assay: Primary qHTS Assay for Inhibitors of Recombinant Selenoprotein Glutathione Peroxidase 1 (GPX1) (AID 1845191); also: nearly all actives have a fitted effect of over 65% in size
# Chain of Glutathione peroxidase 1 (Homo sapiens) (P07203 whole entry, looked up): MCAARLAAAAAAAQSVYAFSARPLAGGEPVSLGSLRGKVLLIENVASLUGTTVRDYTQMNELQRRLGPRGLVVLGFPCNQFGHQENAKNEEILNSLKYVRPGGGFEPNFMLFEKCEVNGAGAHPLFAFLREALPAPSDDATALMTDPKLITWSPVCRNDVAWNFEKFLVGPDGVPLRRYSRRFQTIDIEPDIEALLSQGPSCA
# Method in brief: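 NADPH consumption tracked by fluorescence at 340/450 nm between t=0 and t=15 min, room temperature. Final mix: 10 nM GPX1, 100 nM glutathione reductase, 1 mM GSH, 0.5 mM NADPH, 0.5 mM cumene hydroperoxide, 0.01% BSA; 30 min compound–enzyme preincubation.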
# [29] = target: Phospholipid hydroperoxide glutathione peroxidase GPX4 (Homo sapiens) (UniProt P36969); assay: Primary qHTS Assay for Inhibitors of Recombinant Selenoprotein Glutathione Peroxidase 4 (GPX4) (AID 1845192); conditions: outcome: dose series up to 50 µM unless noted; also: nearly all actives have a fitted effect of over 65% in size
# Method in brief: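 NADPH consumption followed by fluorescence at 340/450 nm, t=0 and after 15 min at room temperature. Reaction started with cumene hydroperoxide (0.5 mM final) after 30 min compound–GPX4 preincubation; final 200 nM GPX4, 100 nM GR, 1 mM GSH, 0.5 mM NADPH.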
compound,measurement,setting,value
C[C@H](Cc1ccccc1)Nc1ncnc2c1ncn2[C@@H]1O[C@H](CO)[C@@H](O)[C@H]1O,Potency,[1],inactive
same,outcome,[2],inactive
same,outcome,[3],inactive
same,outcome,[4],inactive
same,max response,[5],-7.31% (inactive)
same,Potency,[6],inactive
same,Potency,[7],inactive
same,Potency,[8],inactive
same,outcome,[9],inactive
same,outcome,[10],inactive
same,outcome,[11],inactive
same,Potency,[12],inactive
same,outcome,[13],inactive
same,Potency,[14],inactive
same,Potency,[15],inactive
same,outcome,[16],inactive
same,Potency,[17],inactive
same,outcome,[18],inactive
same,Potency,[19],inactive
same,outcome,[20],inactive
same,outcome,[21],inactive
same,Potency,[22],inactive
same,Potency,Papain (Carica papaya),inactive
same,activity,[23],-28.1%
same,"activity change, negative = inhibition",[24],-3.97%
same,activity,[25],4.48%
same,activity,[26],-12.3%
same,Potency,[27],inactive
same,Potency,[28],inactive
same,Potency,[29],inactive
